Source: PubChem BioAssay (Tox21)
“And” between values parts separate entries of the source, which are not always exact repeats. Identical values can stand only once. Results filed as inconclusive are left out. Entries that show only a call come without a potency. Where a structure was tested more than once in an assay, its records may differ in their call. The source made the active and inactive calls. Unless noted, calls come from the whole dose curve; as a rule, active = well fitted curve in the direction sought with a large enough effect in the repeat runs; inconclusive = weak or mixed curves; inactive = no such curve, though single readings can be large; an effect the other way counts as inactive or inconclusive.

Experiments:
[1] = A CellTox Green Cytotoxicity Assay to monitor cytotoxicity in HepG2 cells - 8 hour (AID 1224890); note: nearly all actives have a fitted effect of over 45% in size; note: potency is the fitted concentration of half-maximal effect
Procedure, shortened: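 Fluorescent DNA-binding dye, 600 HepG2 cells/well, 5 h preincubation then compound in DMSO; same plates read at 0–40 h, 37 C.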

[2] = qHTS assay to identify small molecule antagonists of the estrogen receptor alpha (ER-alpha) signaling pathway using the BG1 cell line in the presence of 0.1 nM 17-beta-estradiol - cell viability counter screen (AID 1259241); note: nearly all actives have a fitted effect of over 40% in size
Procedure, shortened: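 Following 5 days in phenol red-free medium with charcoal-stripped serum, VM7Luc4E2 cells received test compounds alongside 0.1 nM 17beta-estradiol (final) at 37C for 22 hr. Live cells were then quantified via protease-substrate fluorescence.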

[3] = qHTS assay to identify small molecule antagonists of the androgen receptor (AR) signaling pathway using the MDA cell line in the presence of 0.5 nM R1881 - cell viability counter screen (AID 1259242); note: nearly all actives have a fitted effect of over 45% in size
Procedure, shortened: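 Human breast carcinoma MDA-kb2 cells, cultured without CO2, receive compounds alongside 0.5 nM (final) R1881 agonist. After 16 hr at 37C, viability is taken as live-cell protease signal.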

[4] = molecular target: Estrogen receptor (Homo sapiens) (UniProt P03372); experiment: qHTS assay to identify small molecule antagonists of the estrogen receptor alpha (ER-alpha) signaling pathway using the BG1 cell line in the presence of 0.1 nM 17-beta-estradiol (AID 1259244); note: nearly all actives have a fitted effect of over 50% in size
Sequence of Estrogen receptor (Homo sapiens) (P03372 whole entry, looked up): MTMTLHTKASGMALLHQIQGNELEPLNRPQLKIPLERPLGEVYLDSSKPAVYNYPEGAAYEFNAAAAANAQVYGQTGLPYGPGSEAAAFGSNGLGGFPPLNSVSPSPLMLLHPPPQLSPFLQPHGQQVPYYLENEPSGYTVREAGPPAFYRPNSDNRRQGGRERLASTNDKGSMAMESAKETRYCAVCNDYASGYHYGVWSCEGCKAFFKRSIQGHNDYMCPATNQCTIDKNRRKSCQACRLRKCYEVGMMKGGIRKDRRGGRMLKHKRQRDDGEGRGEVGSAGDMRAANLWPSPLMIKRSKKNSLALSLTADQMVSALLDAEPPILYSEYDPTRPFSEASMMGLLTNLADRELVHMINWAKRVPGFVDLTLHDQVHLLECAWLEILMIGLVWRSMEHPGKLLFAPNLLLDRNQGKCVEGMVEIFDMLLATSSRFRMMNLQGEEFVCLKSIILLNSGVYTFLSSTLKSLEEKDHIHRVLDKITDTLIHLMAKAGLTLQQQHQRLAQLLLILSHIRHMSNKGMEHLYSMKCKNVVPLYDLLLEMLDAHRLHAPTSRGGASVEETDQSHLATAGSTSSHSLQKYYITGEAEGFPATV
Procedure, shortened: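 Seeding of stripped-serum-adapted VM7Luc4E2 cells, 24 h attachment, compound transfer, then 0.1 nM final 17beta-estradiol; after 22 h incubation, ONE-Glo reagent and luminescence reading.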

[5] = qHTS assay to identify small molecule HDAC inhibitors (AID 1259364); note: potency is the fitted concentration of half-maximal effect;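 note: wild-type HCT-116 cells with endogenous class I/II HDAC activity; nearly all actives have a fitted effect of over 45% in size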
Procedure, shortened: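 After a 2 hr compound incubation (37C, 5% CO2), HCT-116 cells seeded at 1,500/well the day before received HDAC-Glo reagent; signal read as luminescence after 30 min at room temperature.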

[6] = qHTS assay to identify small molecule HDAC inhibitors - cell viability counter screen (AID 1259365); note: series mostly up to about 92 µM; nearly all actives have a fitted effect of over 50% in size
Procedure, shortened: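 HCT-116 wild-type, overnight attachment; 2hr drug exposure, 37C; CellTiter-Glo luminescent ATP readout after 30min RT.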

[7] = qHTS assay to identify small molecule agonists of the sonic hedgehog signaling (Shh) pathway - cell viability counter screen (AID 1259366); note: nearly all actives have a fitted effect of over 50% in size
Procedure, shortened: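 Compounds in DMSO were pin-transferred onto 3T3 Gli1-Luc cells that had settled 4hr; plates then stood 24hr at 37C and 5% CO2. One hour before the end, CellTiter-Fluor was added and fluorescence recorded.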

[8] = qHTS assay to identify small molecule antagonists of the sonic hedgehog signaling (Shh) pathway - cell viability counter screen (AID 1259367); note: nearly all actives have a fitted effect of over 55% in size
Procedure, shortened: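 Tox21 library chemicals were tested on a Gli1-Luc NIH/3T3 clone (2,000 cells/well) stimulated by conditioned medium; viability was quantified as fluorescence from CellTiter-Fluor reagent added at 23 hr.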

[9] = qHTS assay to identify small molecule agonists of the sonic hedgehog signaling (Shh) pathway (AID 1259368; calls by dose curve;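 note: NIH/3T3-derived 3T3Gli1-Luc cells carrying a stable Gli1-driven firefly luciferase reporter; series mostly up to about 92 µM; nearly all actives have a fitted effect of over 15% in size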)
Procedure, shortened: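 Stable NIH/3T3 Gli1-Luc reporter clone; 24 hr cpd exposure after a 4 hr settling period; luminescence endpoint.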

[10] = qHTS assay to identify small molecule antagonists of the sonic hedgehog signaling (Shh) pathway (AID 1259369; calls by dose curve; note: nearly all actives have a fitted effect of over 45% in size; note: potency is the fitted concentration of half-maximal effect)
Procedure, shortened: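 Gli1 transcriptional reporter (firefly Luc) in NIH/3T3 background, conditioned-medium activated. 24hr exposure, luminescence endpoint.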

[11] = qHTS assay to identify small molecule agonists of the androgen receptor (AR) signaling pathway in the presence of an antagonist - cell viability counter screen (AID 1259379); note: nearly all actives have a fitted effect of over 25% in size; note: potency is the fitted concentration of half-maximal effect
Procedure, shortened: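 Counter screen for cell viability run in parallel with the AR agonist-mode luciferase assay. MDA-kb2 cells were co-treated with nilutamide (3.0uM final) and compounds, then incubated 16 hr at 37C, and CellTiter-Fluor fluorescence was measured.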

[12] = qHTS assay to identify small molecule agonists of the estrogen receptor beta (ER-beta) signaling pathway - cell viability counter screen (AID 1259380); note: nearly all actives have a fitted effect of over 30% in size; note: potency is the fitted concentration of half-maximal effect
Procedure, shortened: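 In this qHTS counter screen, HEK293T cells carrying an ER-beta/UAS beta-lactamase reporter, grown in 2% charcoal-stripped FBS, received compound for 16 hr; ATP-based CellTiter-Glo luminescence was then read after 30 min at room temperature.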

[13] = qHTS assay to identify small molecule antagonists of the estrogen receptor beta (ER-beta) signaling pathway - cell viability counter screen (AID 1259382); note: nearly all actives have a fitted effect of over 55% in size; note: potency is the fitted concentration of half-maximal effect
Procedure, shortened: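 HEK293T ER-beta-UAS-bla, 2% charcoal-stripped FBS; compounds + 1nM E2 16 hr 37C; CellTiter-Glo luminescence, 30 min RT.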

[14] = molecular target: Estrogen receptor (Homo sapiens) (UniProt P03372); experiment: qHTS assay to identify small molecule agonists of the estrogen receptor alpha (ER-alpha) signaling pathway in the presence of an antagonist (AID 1259383; calls by dose curve; note: nearly all actives have a fitted effect of over 15% in size; note: potency is the fitted concentration of half-maximal effect; for activation: top concentration of the series differs between compounds)
Procedure, shortened: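 ER-alpha agonism measured under antagonist challenge: 10.0nM ICI-182,780 (final) plus compound, 15 concentrations, 22hr, VM7Luc4E2 ERE-luciferase cells. Read by luminescence.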

[15] = qHTS assay to identify small molecule agonists or antagonists of the thyroid stimulating hormone receptor (TSHR) signaling pathway - wild type cell line counter screen (AID 1259384; calls by dose curve)
Procedure, shortened: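 Wild-type Hek293 cells, 800/well, 18 h at 37C, then compound with Ro20-1724 for 30 min RT. cAMP by HTRF (cAMP-d2/anti-cAMP cryptate), 1 h RT, fluorescence read. 15 concentrations, triplicates.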

[16] = molecular target: Androgen receptor (Homo sapiens) (UniProt P10275); experiment: qHTS assay to identify small molecule antagonists of the androgen receptor (AR) signaling pathway using the MDA cell line in the presence of 0.5 nM R1881 (AID 1259243); note: nearly all actives have a fitted effect of over 50% in size
Sequence of Androgen receptor (Homo sapiens) (P10275 whole entry, looked up): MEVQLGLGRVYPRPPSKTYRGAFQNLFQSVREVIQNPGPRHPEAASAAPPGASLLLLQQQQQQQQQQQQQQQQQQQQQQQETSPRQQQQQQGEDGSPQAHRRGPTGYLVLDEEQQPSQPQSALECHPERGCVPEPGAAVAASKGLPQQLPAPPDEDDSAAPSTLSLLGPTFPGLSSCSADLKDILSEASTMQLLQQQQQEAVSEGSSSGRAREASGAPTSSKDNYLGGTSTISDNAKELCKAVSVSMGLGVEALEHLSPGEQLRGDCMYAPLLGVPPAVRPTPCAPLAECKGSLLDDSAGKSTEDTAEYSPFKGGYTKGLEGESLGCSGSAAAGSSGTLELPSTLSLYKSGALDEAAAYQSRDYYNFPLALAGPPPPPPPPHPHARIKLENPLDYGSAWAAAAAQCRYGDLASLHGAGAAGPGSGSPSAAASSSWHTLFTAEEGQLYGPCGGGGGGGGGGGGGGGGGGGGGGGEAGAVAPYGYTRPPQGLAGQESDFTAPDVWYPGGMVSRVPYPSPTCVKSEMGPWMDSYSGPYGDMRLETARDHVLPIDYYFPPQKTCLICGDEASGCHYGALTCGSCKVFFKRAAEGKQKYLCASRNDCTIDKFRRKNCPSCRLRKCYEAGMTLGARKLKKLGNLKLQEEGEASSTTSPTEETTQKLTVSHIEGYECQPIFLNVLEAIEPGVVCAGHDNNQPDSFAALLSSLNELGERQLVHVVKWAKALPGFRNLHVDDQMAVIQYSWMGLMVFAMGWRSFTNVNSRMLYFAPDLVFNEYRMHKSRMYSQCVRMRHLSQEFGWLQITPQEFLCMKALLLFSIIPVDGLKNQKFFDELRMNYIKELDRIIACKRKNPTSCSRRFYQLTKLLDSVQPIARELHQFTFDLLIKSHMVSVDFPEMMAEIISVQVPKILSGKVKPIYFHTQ
Procedure, shortened: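 Cells: MDA-kb2 (MMTV-luc). Stimulus: 0.5 nM R1881. Time: 16 hr, 37C, no CO2. Detection: ONE-Glo luminescence after 30 min at RT.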

[17] = molecular target: Estrogen receptor beta (Homo sapiens) (UniProt Q92731); experiment: qHTS assay to identify small molecule agonists of the estrogen receptor beta (ER-beta) signaling pathway (AID 1259377; active = well fitted activation curve with a large enough effect in the signal ratio in the repeat runs, not every such curve was filed as active; the % refers to the signal ratio)
Sequence of Estrogen receptor beta (Homo sapiens) (Q92731 whole entry, looked up): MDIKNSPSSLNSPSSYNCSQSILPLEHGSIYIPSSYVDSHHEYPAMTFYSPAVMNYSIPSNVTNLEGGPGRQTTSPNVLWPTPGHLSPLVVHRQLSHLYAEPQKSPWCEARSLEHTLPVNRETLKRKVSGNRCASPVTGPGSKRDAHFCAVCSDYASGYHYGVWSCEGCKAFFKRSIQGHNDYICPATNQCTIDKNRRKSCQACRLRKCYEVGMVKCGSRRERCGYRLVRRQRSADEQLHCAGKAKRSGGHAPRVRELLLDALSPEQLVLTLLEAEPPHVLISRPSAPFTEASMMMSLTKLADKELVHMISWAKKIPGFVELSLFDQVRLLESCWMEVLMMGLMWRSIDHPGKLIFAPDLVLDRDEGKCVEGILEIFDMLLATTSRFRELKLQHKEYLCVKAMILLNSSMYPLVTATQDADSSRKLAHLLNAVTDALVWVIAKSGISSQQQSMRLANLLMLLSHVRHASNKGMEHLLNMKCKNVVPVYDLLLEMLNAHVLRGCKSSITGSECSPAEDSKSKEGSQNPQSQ
Procedure, shortened: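 qHTS in ER-beta-UAS-bla HEK293T cells: 6 hr settling, then 16 hr compound at 37C, then LiveBLAzer substrate 2 h at RT before fluorescence reading.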

[18] = molecular target: Estrogen receptor beta (Homo sapiens) (UniProt Q92731); experiment: qHTS assay to identify small molecule antagonists of the estrogen receptor beta (ER-beta) signaling pathway (AID 1259378; active = well fitted inhibition curve with a large enough effect in the signal ratio in the repeat runs, not every such curve was filed as active; the % refers to the signal ratio)
Procedure, shortened: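 ER-beta-UAS-bla HEK293T cells in 2% charcoal-stripped FBS medium treated with compound plus 1nM final 17-beta-estradiol for 16 hr at 37C. Beta-lactamase reporter read by FRET substrate fluorescence after 2 hours at room temperature.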

[19] = molecular target: Androgen receptor (Homo sapiens) (UniProt P10275); experiment: qHTS assay to identify small molecule agonists of the androgen receptor (AR) signaling pathway in the presence of an antagonist (AID 1259381; calls by dose curve; note: nearly all actives have a fitted effect of over 15% in size)
Procedure, shortened: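 AR antagonist background: nilutamide 3.0uM final. Cell line: MDA-kb2, MMTV-driven luciferase, responsive to both AR and GR. Exposure 16hr, 37C, no CO2; ONE-Glo luminescence.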

[20] = qHTS assay to identify small molecule phospholipidosis (PLD) inducers (AID 1259344; active = well fitted curve in the direction sought with a large enough effect; an effect the other way counts as inactive or inconclusive)
Procedure, shortened: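 Image-based: LipidTOX Red pit count/intensity per well and per cell; HepG2, 24 h compound at 37 C, PFA fixation, Hoechst counterstain.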

| Compound | Potency [1] | Potency [2] | Potency [3] | Potency [4] | Potency [5] | outcome [6] | Potency [7] | Potency [8] | outcome [9] | Potency [10] | Potency [11] | Potency [12] | Potency [13] | Potency [14] | outcome [15] | outcome [16] | Potency [17] | Potency [18] | Potency [19] | outcome [20] |
| --- | --- | --- | --- | --- | --- | --- | --- | --- | --- | --- | --- | --- | --- | --- | --- | --- | --- | --- | --- | --- |
| C=C(C)C(=O)OCCCCCC | inactive | inactive | inactive | inactive | inactive | inactive | inactive | inactive | inactive | inactive | inactive | inactive | inactive | inactive | inactive | – | – | – | – | – |
| O=C1CCCCC1 | inactive | inactive | inactive | inactive | inactive | inactive | inactive | inactive | inactive | inactive | inactive | inactive | inactive | inactive | – | inactive | inactive | inactive | inactive | – |
| CS(=O)(=O)c1ccc([C@@H](O)[C@@H](CO)NC(=O)C(Cl)Cl)cc1 | inactive | inactive | inactive | inactive | inactive | inactive | inactive | inactive | inactive | inactive | inactive | inactive | inactive | inactive | – | – | – | – | – | inactive |
| COC(=O)c1ccccc1O | inactive | inactive | inactive | inactive | inactive | inactive | inactive | inactive | inactive | inactive | inactive | inactive | inactive | inactive | inactive | – | inactive | inactive | – | inactive |
| ClC1=C(Cl)C(Cl)(Cl)C(Cl)=C1Cl | inactive | inactive | inactive | inactive | inactive | inactive | inactive | inactive | inactive | inactive | 43.3 µM (active) | inactive | inactive | inactive | inactive | – | inactive | inactive | – | – |
| CCCCOCCO | inactive | inactive | inactive | inactive | inactive | inactive | inactive | inactive | inactive | inactive | inactive | inactive | inactive | inactive | inactive | – | – | – | – | – |
| O=S(=O)(Oc1ccc(Cl)cc1Cl)c1ccccc1 | inactive | inactive | inactive | inactive | inactive | inactive | inactive | inactive | inactive | inactive | inactive | inactive | inactive | inactive | inactive | – | – | – | – | – |
| C[C@@H](O)[C@H]1C(=O)N2C(C(=O)O)=C(S[C@@H]3CN[C@H](C(=O)N(C)C)C3)[C@H](C)[C@H]12 | inactive | inactive | inactive | – | inactive | inactive | – | inactive | inactive | inactive | inactive | inactive | inactive | – | inactive | – | inactive | inactive | – | inactive |
| O=c1c(-c2ccc(O)cc2)coc2cc(O)ccc12 | inactive | – | inactive | inactive | 5.39 µM (active) and 6.11 µM (active) | inactive | – | inactive | inactive | 13.5 µM (active) and 19.3 µM (active) | inactive | – | inactive | – | inactive | inactive | – | – | inactive | – |
| Nc1nc2ncc(CNc3ccc(C(=O)N[C@@H](CCC(=O)O)C(=O)O)cc3)nc2c(=O)[nH]1 | inactive | – | inactive | – | inactive | inactive | inactive | inactive | inactive | inactive | inactive | inactive | inactive | – | inactive | inactive | inactive | inactive | inactive | inactive |
| C=C(C#N)C(=O)OCC | inactive | inactive | inactive | – | inactive | inactive | inactive | inactive | inactive | inactive and 15.4 µM (active) | inactive | inactive | inactive | – | inactive | – | – | – | – | – |
| O=S(=O)(O)CCS | inactive | – | inactive | inactive | inactive | inactive | inactive | inactive | inactive | inactive | inactive | inactive | inactive | inactive | inactive | – | inactive | inactive | – | inactive |
| CC(C)NCC(O)COc1cccc2ccccc12 (stereo not drawn) | inactive | inactive | inactive | – | inactive | inactive | – | inactive | inactive | 24.3 µM (active) | inactive | 55 µM (active) and 54.5 µM (active) | 27.6 µM (active) | – | – | – | inactive | – | – | – |
| CN(C)c1cccc(O)c1 | inactive and 54.9 µM (active) | inactive | inactive | – | inactive | inactive | – | inactive | inactive | inactive | inactive | inactive | inactive | – | inactive | – | inactive | inactive | – | – |
| O=C1O[C@H](CO)[C@@H](O)[C@H](O)[C@H]1O | inactive | – | inactive | inactive | inactive | inactive | inactive | inactive | inactive | inactive | inactive | inactive | inactive | inactive | inactive | – | inactive | inactive | – | inactive |
| C/C=C(C)/C=C/C=C(C)C | inactive | inactive | inactive | – | inactive | inactive | inactive | inactive | inactive | 27.3 µM (active) | inactive | inactive | inactive | – | – | – | inactive | inactive | – | – |
| Oc1ccc(OCc2ccccc2)cc1 | inactive | – | inactive | inactive | 6.71 µM (active) and inactive | inactive | inactive | inactive | inactive | inactive | inactive | inactive | inactive | 15 µM (active) and inactive | inactive | – | inactive | inactive | inactive | inactive |
